Giardia kill = kills Giardia lamblia. Giardia lamblia trophozoite viability. activity change, % at 7.66 µM, hits read low. hit rate 0.15% among 340,000; in the data active means activity change below about -80%; inconclusive means between about -30% and that limit;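 further: parasites exposed to compound for two days anaerobically before the ATP read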
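ATP-content bioluminescence gauges trophozoite survival. Cells (100/well) receive compound and incubate anaerobically for 48 hrs at 37 deg C; detection reagent follows for 15-30 min at room temperature.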
IL-1B inflam inh = blocks inflammasome-driven IL-1 beta release | THP-1 LPS/ATP IL-1B secretion, AlphaLISA, 16 h; active compounds read low | activity change, % at 57.5 µM | hit rate 4.7% among 360,000 | AID 743279; in the data active means activity change below about -50%; inconclusive means mostly about -30% to -49%
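Secreted IL-1B measured by AlphaLISA bead assay after 16 h compound exposure of THP-1 cells; compounds (final up to 57.5 uM) added 1 h before LPS (250 ng/mL) and ATP (1.25 mM) stimulation; lower signal means less secretion.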
SW480 rerep = DNA re-replication induction in SW480 cells | hit rate 1.8% among 340,000 | Potency, µM (top dose mostly 46.1 µM), hits mostly activators | SW480 DNA re-replication, Hoechst DNA content imaging, 48 h | AID 624297; further: nearly all actives have a fitted effect of over 55% in size
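Treated cells incubate 48 hr (37 C, 5% CO2), are stained 40 min with Hoechst, and nuclear fluorescence is enumerated; a rise in nuclei with high DNA signal marks re-replication.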
MCF10A rerep = induces DNA re-replication in MCF 10a normal breast cells | MCF 10A DNA re-replication, Hoechst nuclear intensity, 48 h | Potency, µM (series often up to 46.1 µM), actives largely listed as activators | hit rate 2.9% among 350,000 | AID 624296; further: nearly all actives have a fitted effect of over 50% in size
Vif-A3F inh = inhibitors of Vif-A3F interaction; AID 602313; HeLa A3F-eYFP + Vif (tagged APOBEC3F with the HIV-1 protein that degrades it), YFP fluorescence increase; Potency, µM (doses to about 46.1 µM); hit rate 0.2% among 390,000; further: nearly all actives have a fitted effect of over 65% in size
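Fluorescence increase (Ex 488/Em 500-530) after overnight compound treatment at 37 deg C flags inhibition of Vif-driven A3F-eYFP loss in stable HeLa A3F-eYFP/Vif cells seeded overnight beforehand.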
Vif-APOBEC3G blk = Vif-A3G binding inhibition. Q9HC16. HeLa A3G-eYFP + Vif (tagged APOBEC3G with the HIV-1 protein that degrades it), YFP fluorescence, overnight. Potency, µM (doses to about 46.1 µM), hits mostly inhibitors. hit rate 0.076% among 410,000. AID 602310; further: nearly all actives have a fitted effect of over 60% in size
Target sequence (Q9HC16 whole entry, looked up): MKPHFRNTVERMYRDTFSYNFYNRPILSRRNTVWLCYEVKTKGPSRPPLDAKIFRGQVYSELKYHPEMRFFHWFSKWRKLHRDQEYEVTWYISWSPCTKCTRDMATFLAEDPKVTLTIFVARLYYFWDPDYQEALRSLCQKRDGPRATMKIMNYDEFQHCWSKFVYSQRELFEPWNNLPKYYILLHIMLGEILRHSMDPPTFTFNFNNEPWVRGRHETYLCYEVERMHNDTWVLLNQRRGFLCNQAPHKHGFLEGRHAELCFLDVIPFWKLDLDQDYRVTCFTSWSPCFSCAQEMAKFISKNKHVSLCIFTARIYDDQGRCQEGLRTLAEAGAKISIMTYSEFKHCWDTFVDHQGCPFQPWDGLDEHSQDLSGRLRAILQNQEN
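Read-out is eYFP fluorescence (Ex 488/Em 500-530) from Vif-expressing HeLa A3G-eYFP cells; more signal means A3G escaped Vif-mediated degradation. Cells plated overnight, compound pinned in, incubated overnight at 37 deg C.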
A number is an active result; . = inactive; ? = inconclusive; / = no result given. Rows were chosen to be rich in hits. Some 6.9% of all compounds tested hit in one or more screens of this group. Unless noted, the call rests on the fitted dose curve; in most records, active means well fitted curve in the direction sought with a large enough effect; inconclusive means small, poorly fitted or top-dose-only effect, or another doubt; inactive means no such curve, though single readings can be large; an effect the other way counts as inactive or inconclusive.

SMILES	Giardia kill	IL-1B inflam inh	SW480 rerep	MCF10A rerep	Vif-A3F inh	Vif-APOBEC3G blk
COc1ccccc1CCNC(=O)C1CCN(c2nnc(C)c3c(C)n(-c4ccc(C)cc4)nc23)CC1	?	.	.	?	.	.
Cc1sc(NC(=O)c2ccco2)c(C(c2ccc(F)cc2)N2CCN(C)CC2)c1C (configuration not stated)	.	-70.9	.	?	.	.
CC(=O)Oc1c(-c2ccc(Br)o2)oc2ccccc2c1=O	.	.	?	?	13µM	.
CCOC(=O)c1ccccc1NC(=O)CSc1nc2ccccc2c(=O)n1CCCN1CCOCC1	.	.	?	13µM	?	.
CCCCN(CC)CCCNC(=O)Nc1sc2nc3n(c(=O)c2c1C)CCC(C)CC3 (configuration not stated)	/	/	/	/	.	.
C=CC[C@H](CC(=O)N(CCO)Cc1ccccc1)C(=O)N[C@H](COC(=O)[C@@H](CC=C)Cc1ccc(F)cc1)Cc1c[nH]c2ccccc12	.	-56	?	?	.	.
CCn1c(=O)c(=O)[nH]c2cc(C(=O)NCc3ccc(F)cc3)ccc21	.	.	.	.	.	.
COc1ccc(Cl)cc1NC(=O)CN(c1cc(C)cc(C)c1)S(=O)(=O)c1c(C)n[nH]c1C	/	/	/	/	.	.
Fc1ccc(F)c(NC2=NCCCCC2)c1	.	.	.	.	.	.
Cc1ccc(-c2cc(C(=O)N/N=C/c3ccccc3O)n[nH]2)o1	.	.	3.3µM	18µM	.	.
Cc1ccsc1C(=O)N1CCCC(CCC(=O)N2CCN(c3ccccn3)CC2)C1 (configuration not stated)	.	.	.	6.5µM	.	.
NC(=O)C(c1ccc(Br)cc1)c1ccc(C(=O)c2ccccc2)cc1 (configuration not stated)	.	-91.4	?	?	.	.
N=c1c(-c2nc3ccccc3[nH]2)cc(C(=O)c2ccco2)nn1-c1ccccc1	.	.	7.31µM	.	?	.
FC(F)(F)c1ccc(C2=Nc3ccccc3NC(c3cccs3)=N2)cc1	/	/	/	/	.	.
CN(C)c1ccc(-c2nnn(CC(=O)Nc3ccccc3N3CCOCC3)n2)cc1	.	-77.0	.	.	.	.
CCCC(=O)N(C)c1ccc(/C=C2\C=Cc3ccccc32)cc1	/	/	/	/	/	.
CC(=O)n1cc(C(C[N+](=O)[O-])SCCN)c2ccccc21 (configuration not stated)	.	-97.4	6.51µM	5.17µM	.	?
CC(=O)N1CCc2c(sc3c2c(=O)n(-c2ccc(C)cc2)c(=O)n3Cc2c(F)cccc2Cl)C1	/	/	/	/	.	.
CC1CN(C(=O)Nc2ccc(C(=O)NCc3ccccc3F)cc2)c2ccccc2S1 (configuration not stated)	/	/	/	/	.	.
COc1ccc(-n2c(SCC(=O)Nc3cc(C)cc(C)c3)nc3c(oc4ccccc43)c2=O)cc1	/	/	/	/	.	.
CCOc1ccc(C(c2c(NC(=O)c3ccccc3)sc(C)c2C)N2CCN(CCO)CC2)cc1 (configuration not stated)	.	-66.8	3.66µM	?	.	.
CC1CN(C2=N/C(=C/c3ccc4c(c3)OCO4)C(=O)N2)CC(C)O1 (configuration not stated)	.	.	?	?	.	.
COc1ccccc1NC(=O)C1=C(C)Nc2nc(SC)nn2C1c1ccccc1Cl (configuration not stated)	/	/	/	/	.	.
Cc1cccc(NC(=O)c2cn(-c3ccccc3)nc2-c2ccccc2)c1C	/	/	/	/	.	.
O=C(O)c1cn(-c2ccc(F)c(F)c2)c2c(F)c(F)c(F)c(F)c2c1=O	.	-96.4	.	.	.	.
SMILES	Giardia kill	IL-1B inflam inh	SW480 rerep	MCF10A rerep	Vif-A3F inh	Vif-APOBEC3G blk
N=c1c(C(=O)NCc2ccc(F)cc2)cc2c(=O)n3ccccc3nc2n1Cc1cccnc1	.	.	?	5.8µM	?	.
CCCn1c(C(O)c2ccc(C)cc2)nc2ccccc21 (configuration not stated)	.	.	.	?	.	.
CCn1c2ccccc2c2cc(NC(=O)c3cc(OC)cc(OC)c3)ccc21	.	.	0.65µM	1.5µM	.	?
COc1ccc(-n2cc(C(=O)Oc3cc(C)cc(C)c3)c3ccccc3c2=O)cc1	/	/	/	/	.	.
COc1ccc(S(=O)(=O)N2c3cc(C)ccc3OCC2C(C)(C)C)cc1 (configuration not stated)	.	.	5.8µM	2.6µM	.	?
CCOc1cc(/C=C2\CCC/C(=C\c3cc(Cl)c(O)c(OCC)c3)C2=O)cc(Cl)c1O	.	-100	?	?	?	3.2µM
O=C(Nc1cccc(S(=O)(=O)N2CCOCC2)c1)c1cc2ccccc2o1	.	.	.	.	.	.
